# Experimental data: ChEMBL document CHEMBL1157539, “Thousands of chemical starting points for antimalarial lead identification” (Nature, 2010)
# System: HepG2
# Assay: GSK_TCMDC: Percent inhibition of human HepG2 cell line. Test compounds present at 10uM.
# Type: functional
row,SMILES,Inhibition [%]
1,Cc1cccc2nc(-c3ccc(-c4ccc(CN5CCC(C(N)=O)CC5)cc4)cc3)[nH]c12.O=C(O)C(F)(F)F,8
2,COc1ccc(NC(=O)/C=C/c2ccc(-c3ccccc3)cc2)cc1N1CCN(C)CC1.O=C(O)C(=O)O,21
3,Cc1cccc2nc(-c3ccc(-c4cccc(NC(=O)Nc5ccsc5)c4)cc3)[nH]c12,24
4,O=C(C=Cc1ccc(F)cc1)N1CCN(S(=O)(=O)c2ccc(Cl)cc2)CC1,10
5,CC(=O)c1ccc(-c2cccc3c(CC(=O)Nc4ccc5nccc(N6CCN(C)CC6)c5c4)cccc23)cc1,3
6,CN1CCN(c2nsc3ccc(-c4ccc(OCCN5CCCC5)cc4)cc23)CC1.O=C(O)C(F)(F)F,57
7,Cc1cc(C)c(NC(=O)NC2CCN(CCCCCNC(=O)/C=C/c3ccc(Cl)c(Cl)c3)C2)c(C)c1 (configuration not stated),23
8,CC(CN(C)C)Oc1ccc2nc(-c3cccc(OCc4ccccc4)c3)[nH]c2c1C#N (configuration not stated),57
9,O=C(NCCNc1ccnc(Nc2ccc(F)cc2)n1)c1cc2ccccc2s1,0
10,CCNc1cc(C(=O)N[C@@H](Cc2ccccc2)[C@H](O)CNCCCc2ccc(OC)cc2)cc(N2CCCC2=O)c1.O=C(O)C(F)(F)F,4
11,COc1ccc2nc(N3CCNCC3)nc(NCCCc3ccccc3)c2c1.Cl,31
12,Cl.O=C(/C=C/c1cccc(Cl)c1)Nc1ccc2nc(CN3CCCC3)ccc2c1,47
13,Nc1nc(N)c2c(ccc3c2ccn3CC2CC2)n1,46
14,CN1CCN(Cc2ccc(-c3cccc(-c4nc5ccccc5[nH]4)c3)cc2)CC1.O=C(O)C(F)(F)F,21
15,CN(Cc1ccccc1)C(=O)c1nn(CCCN2CCC(N3CCCC3)CC2)cc1-c1ccc(Cl)c(Cl)c1,43
16,NC1CCN(c2nc(NCCc3ccc(O)cc3)nc(NCc3ccccc3-c3ccc(C(F)(F)F)cc3)n2)CC1.O=C(O)C(F)(F)F,18
17,CCOC(=O)c1c(CSc2ccccc2)oc2cc(CN(C)C)c(O)c(Cl)c12,12
18,COc1ccc(C(=O)N2CCC3(CC2)C(=O)N(CC(=O)NC2CCCCC2)CN3c2ccccc2)c(OC)c1,4
19,CN(C)CCN1CCN(Cc2ccc(-c3cccc(-c4nc5ccccc5[nH]4)c3)cc2)CC1.O=C(O)C(F)(F)F,25
20,O=C(O)C(F)(F)F.c1cc(CNCCc2ccncc2)cc(-c2ccc(-c3nc4ccccc4[nH]3)cc2)c1,28
21,CO/C(=C\C=C\c1cc2cc(Cl)ccc2[nH]1)C(=O)NCCCN1CCN(c2cc(Cl)ccc2OC)CC1,41
22,Cc1[nH]c(C)c(-c2ccc(-c3ccc(OCC(F)(F)F)cc3)nc2)c(=O)c1Cl,3
23,CCc1ccccc1N1CCN(CCCCNC(=O)c2ccc(NC(=O)c3ccc(Cl)cc3)cc2)CC1,21
24,O=C(O)C(F)(F)F.c1cc(OCCN2CCCC2)ccc1CNC1CCN(CC2CCCCC2)CC1,15
25,CN1C(=CC(=O)NC(=O)c2ccccc2)C(C)(C)c2ccccc21,0
26,O=C(O)C(F)(F)F.Oc1ccc(CCCNc2nc(NCc3cccc4ccccc34)nc(NC3CCNCC3)n2)cc1,8
27,O=C(Nc1ccc(Cl)cc1)c1ccc(CN2CCCN(Cc3cccc(F)c3)CC2)cc1.O=C(O)C(F)(F)F,59
